# An excerpt weighted towards active compounds, which were near 3.6% of everything screened.
# A549 viability: A549 cytotoxicity, counter-screen for Nrf2 inhibitors | A549 ARE-Fluc cells, CellTiter-Fluor viability, 18-24 h | actives 0.16% (n = 390,000) | Potency, µM (top dose mostly 46 µM), for the others: top-dose activity change, negative = cytotoxicity, hits mostly inhibitors; also: % is scaled to controls: 0 for no effect and ±100 for the full control effect
#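 Cytotoxicity counterscreen: CellTiter-Fluor fluorescence was measured in A549 ARE_Fluc cells after 18-24 h of compound exposure in a concentration series. The subsequent BugLite luminescent read reports ARE-luciferase activity.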
# HepG2 tox: kills HepG2 cells in TGF-b inhibitor counter-screen. actives 0.76% (n = 410,000). HepG2 CAGA-GFP viability, ATP luminescence, 18 h. Potency, µM (top dose mostly 46.1 µM), for the others: top-dose activity change, negative = cytotoxicity, hits mostly cytotoxic
#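 HepG2 CAGA-GFP cells (1000/well, DMEM with 1% FBS) received compound, then TGF-beta at 500 pg/mL final, and were incubated 18 hours at 37 degrees C. Viability was read by CellTiter-Glo luminescence. Media-only wells were set as complete cell-killing and DMSO as no toxicity.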
# Nrf2 block: inhibitors of Nrf2 signaling. A549 ARE-Fluc reporter, luciferase luminescence, 18-24 h. actives 2.1% (n = 360,000). Potency, µM (titrated, usually from 46 µM), inactives show top-dose activity change, negative = inhibition, actives largely listed as inhibitors. AID 504444; also: % is scaled to controls: 0 for no effect and ±100 for the full control effect; nearly all actives have a fitted effect of over 60% in size
#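 In this cell-based qHTS, ARE-driven firefly luciferase in A549 cells reports Nrf2 activity; the luminescent signal after BugLite lysis is the measured value, with a prior CellTiter-Fluor read for cell health.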
# TGFb inhibitor: inhibitors of TGF-b signaling; HepG2 CAGA-GFP TGF-b/SMAD3 reporter, GFP fluorescence, 18 h; TGF-beta stimulated, 500 pg/mL final; Potency, µM (highest dose often 46.1 µM), for inactives: at the top dose activity, negative = inhibition, most hits filed as inhibitors; actives 1.2% (n = 410,000); AID 588855; also: % is scaled to controls: 0 for no effect and ±100 for the full control effect; nearly all actives have a fitted effect of over 65% in size
#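 Inhibition of TGF-beta-driven CAGA-GFP reporter expression in HEPG2 cells is measured by cellular GFP fluorescence after 18 h stimulation with 500 pg/mL recombinant TGF-beta in 1% FBS medium at 37 degrees C.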
# Nrf2 activator: activators of Nrf2 (ARE) signaling. AREc32 ARE-luciferase reporter (MCF7-derived line), luminescence, 24 h. Potency, µM (top dose mostly 46.1 µM), inactives show at the highest dose activation, hits mostly activators. actives 0.31% (n = 410,000); also: % of control where 0% means no effect; nearly all actives have a fitted effect of over 65% in size
#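 For detection, Steady-Glo was added and plates sat 30 min at RT; before that, AREc32_Fluc cells grown overnight in OPTI-MEM/5% FBS had been treated with 23 nL compound for 24 hr at 37 deg C.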
# * = called active by the depositor; ? = inconclusive; / = no result given; [ ] = dose if it differs, or a comment. Calls follow the shape of the dose curve; as a rule, active = well fitted curve in the direction sought with a large enough effect; inconclusive = small, poorly fitted or top-dose-only effect, or another doubt; inactive = no such curve, though single readings can be large; an effect the other way counts as inactive or inconclusive. Potency is read from the fitted curve at half-maximal effect.
SMILES,A549 viability,HepG2 tox,Nrf2 block,TGFb inhibitor,Nrf2 activator
Brc1ccc(-c2nnc(-c3cccnc3)c3conc23)cc1,-1.9%,0.5%,20.0%,4.6%,7.08µM*
O=S(=O)(NC1CC1)c1ccc(S(=O)(=O)N2CCCc3ccccc32)cc1,-16.3%,-33.9%,23.1µM*,?,-0.5%
CCSc1nc(COC(=O)NC)c(COC(=O)NC)n1C,1.0%,5.1%,13.7%,-2.8%,0.5%
O=S(=O)(Nc1nc2ccccc2nc1N1CCN(c2ccccc2F)CC1)c1ccc(Cl)cc1,?,-0.1%,23.1µM*,-13.5%,-0.6%
Cc1ccc(NC(=O)c2nc[nH]c2C(=O)NC2CCN(C(=O)OC(C)(C)C)CC2)cc1,5.2%,10.4%,-5.7%,6.7%,0.2%
C=C1CCC2C(C)(C)[C@H](O)CC[C@@]2(C)[C@@H]1COc1cc(=O)oc2ccccc12 (stereo partly specified),?,-86.8%,?,?,-1.9%
CC(=O)c1ccc(Nc2nc(C(N)Cc3ccc(C(F)(F)F)cc3)cs2)cc1 (stereo unspecified),/,-93.9%,/,?,0.4%
Cc1cc(=O)n2nc(-c3ccccc3)sc2c1C#N,-11.4%,-15.4%,15.7%,7.1%,2.24µM*
Cc1ccc(Cl)cc1NC(=S)NCCCSC1CCCCC1,?,-44.9%,25.9µM*,11.2µM*,2.7%
Cc1ccccc1Nc1nc(-c2cccnc2)nc2ccccc12,3.0%,-12.3%,-14.7%,0.6%,-0.4%
CN(C)c1ccc(CNC(=O)C2CCN(S(=O)(=O)c3ccc4[nH]c(=O)ccc4c3)CC2)cc1,-10.6%,-10.2%,/,16.1%,3.9%
Cc1ccc(SCc2nc(-c3ccc(C(=O)NCC(C)c4ccccc4)cc3)oc2C)cc1 (stereo unspecified),8.1%,-31.6%,9.2µM*,-2.4%,4.1%
COc1cc(OC)nc(C(NC(=O)C2CCN(Cc3c[nH]c4ccccc34)CC2)c2ccc(Cl)cc2)n1 (stereo unspecified),/,10µM*,/,?,-3.9%
CC1CCCC(n2c(=S)[nH]c3ccccc3c2=O)C1C (stereo unspecified),-25.7%,-70.0%,?,14.1µM*,4.1%
C[C@H](CO)N1C[C@H](C)[C@@H](CN(C)Cc2ccc(-c3ccccc3)cc2)Oc2c(NS(=O)(=O)c3cn(C)cn3)cccc2C1=O,-0.1%,3.0%,-4.8%,3.16µM*,-1.0%
CC1CC(NC(=O)c2cc3c(=O)n4ccccc4nc3n2C)CC(C)(C)C1 (stereo unspecified),16.3%,-3.1%,20.6µM*,3.4%,-0.2%
COc1ccc2sc(N(CCN(C)C)C(=O)/C=C/c3cccs3)nc2c1,-0.6%,20µM*,-8.3%,?,10µM*
CCC(=O)N1CCc2cc(S(=O)(=O)CCC(=O)N3CCCC(C)C3)ccc21 (stereo unspecified),-3.3%,10.2%,-0.4%,-4.0%,-0.8%
CCOC(=O)CSc1cccc2cccnc12,-1.4%,8.91µM*,/,?,?
O=C(CN1CCN(Cc2ccccc2)CC1)N/N=C\C=C/c1ccco1,-5.1%,-11.0%,?,3.8%,6.31µM*
Cc1ccc(S(=O)(=O)NCCc2nnc3ccc(SCC(=O)Nc4ccc(OC(F)(F)F)cc4)nn23)cc1,6.9%,-10.9%,-3.7%,4.6%,-0.3%
CCOc1ccc(N=C/C=C/c2ccccc2)c(O)c1,-0.5%,-120.8%,-1.0%,14.1µM*,10.7%
CC(=O)c1c(C)[nH]c(C(=O)OCc2ccc(F)cc2Cl)c1C,-13.3%,2.0%,13µM*,-13.3%,5.8%
Cc1nnc(SCC(=O)Nc2ccc3c(c2)OCO3)n(N)c1=O,3.0%,-11.3%,0.1%,0.2%,2.0%
CCN1/C(=C\C=C(C(C)=O)C(C)=O)Sc2ccccc21,-16.4%,9.4%,-1.6%,67.6%,11.5%
SMILES,A549 viability,HepG2 tox,Nrf2 block,TGFb inhibitor,Nrf2 activator
CCC1=Nc2cc(C(=O)N3CCC(C)CC3)ccc2Sc2ccc(C)cc21,?,-23.3%,18.4µM*,?,3.7%
O=C(CCn1nc(-c2ccccc2)c2ccccc2c1=O)Nc1ccccc1,-6.9%,-0.3%,-14.9%,-7.2%,0.7%
CC(C)C(NS(=O)(=O)c1c(Cl)cccc1Cl)C(=O)OCC(=O)c1c[nH]c2ccccc12 (stereo unspecified),?,-27.4%,23.1µM*,?,0.5%[9.22 µM]
NC(=O)c1c(NC(NC(=O)c2ccco2)C(=O)c2ccc(Cl)cc2)sc2c1CCCC2 (stereo unspecified),?,-40.9%,?,15.8µM*,14.6%
NC(=O)c1cccc(S(=O)(=O)N2CCCCC2)c1,1.6%,10.2%,/,2.4%,-0.1%
COc1ccc(-c2cc(C(=O)Nc3cc(C)n(Cc4ccc(Cl)cc4)n3)no2)cc1OC,-28.4%,-30.5%,4.11µM*,?,-0.2%
COc1ccc(CN(C)C[C@@H]2OCCCC[C@H](C)Oc3ccc(NC(=O)Nc4ccc(F)cc4)cc3C(=O)N([C@H](C)CO)C[C@H]2C)cc1,/,25.1µM*,/,?,-4.9%
CCOC(=O)c1ccc(NC2c3ccccc3C(=O)N2c2cccnc2)cc1 (stereo unspecified),-9.6%,-26.6%,14.5%,-21.4%,0.6%
Cc1noc(C)c1S(=O)(=O)N(C)C[C@H]1Oc2c(NC(=O)Nc3ccc(C(F)(F)F)cc3)cccc2C(=O)N([C@H](C)CO)C[C@@H]1C,-19.8%,-8.5%,20.6µM*,?,9.2%
C/C(=N\Nc1nc2ccccc2s1)c1ccc(Br)s1,?,-42.5%,?,12.6µM*,?
COCCNC(=O)/C(C#N)=C/c1ccc(O)c([N+](=O)[O-])c1,-15.2%,23.9%,-16.1%,-5.1%,-0.2%
COC(=O)c1ccc(NC(=O)CN(CCc2ccccc2)S(=O)(=O)c2ccc(OC)cc2)cc1,0.9%,-9.1%,1.4%,-40.7%,2.0%
Cc1nc2ccc(N)cc2c(=O)n1Cc1ccc(Cl)cc1,0.6%,-18.3%,20.9%,-5.2%,2.2%
CC(=O)c1c(C)[nH]c(C(=O)OCC(=O)NCc2cccs2)c1C,-1.4%,0.0%,14.6µM*,?,4.7%
O=C(COc1ccccc1[N+](=O)[O-])NNC(=O)Nc1cccc2ccccc12,-4.1%,-2.2%,?,-6.6%,14.1µM*
Clc1nnc(NN=C2CCCC2)c2ccccc12,-1.5%,-34.3%,?,?,10µM*
CN(C)CCCNC(=O)c1ccc(Oc2ccccc2)cc1,7.8%,-12.8%,8.8%,-8.0%,-0.7%
CCCN(C(=O)c1ccco1)c1nnc(-c2cccc(C)c2)s1,24.0%,-8.7%,?,1.3%,10µM*

# High-throughput results as filed in PubChem.
